AI-2 QS mod – Vibrio harveyi AI-2 quorum sensing modulators, primary screen, JMH597 strain, luminescence/OD600 ratio; Vibrio harveyi JMH597 AI-2 luminescence/OD600 ratio, 9 h; active compounds read low; strain lacks LuxN and CqsS sensors; 0 = neutral-control median; actives 0.4% (n = 300,000); activity change, % at 7.5 µM; in the data active means activity change below about -75%, passing the limit was not always enough;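 further: luminescence divided by OD600 gain over 9 h not by final OD600 alone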
NTR1 ag – agonists of human NTR1, primary screen, imaging, U2OS cells, beta-arrestin-GFP, high content. NTR1-U2OS beta-arrestin-GFP spot imaging, agonist mode. actives 0.17% (n = 330,000). AID 493036, 2011. Neurotensin receptor type 1 (Homo sapiens), P30989. activation, % at 20 µM;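 active means activation at or above 40% of the spot to cytoplasm intensity ratio, with at least 20 cells analyzed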;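 further: 0% = DMSO without peptide and 100% = 100 nM NTR1 peptide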
Target sequence (P30989 whole entry, looked up): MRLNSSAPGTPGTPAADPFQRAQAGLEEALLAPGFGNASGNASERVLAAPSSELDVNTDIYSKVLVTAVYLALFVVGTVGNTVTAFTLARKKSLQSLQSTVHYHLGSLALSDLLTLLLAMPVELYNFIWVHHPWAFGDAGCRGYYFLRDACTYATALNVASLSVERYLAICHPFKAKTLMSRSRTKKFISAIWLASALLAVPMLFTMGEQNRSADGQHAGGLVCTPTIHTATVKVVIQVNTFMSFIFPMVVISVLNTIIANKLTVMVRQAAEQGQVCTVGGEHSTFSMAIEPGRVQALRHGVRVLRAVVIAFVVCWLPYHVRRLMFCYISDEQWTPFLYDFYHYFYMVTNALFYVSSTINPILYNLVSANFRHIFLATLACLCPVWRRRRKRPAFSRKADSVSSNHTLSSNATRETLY
AHR act – AHR activators, primary screen, cell-based, luminescence, luciferase reporter, human; activation, % at 5 µM; actives 2.5% (n = 320,000); Aryl hydrocarbon receptor (Homo sapiens), P35869; AHR-responsive luciferase reporter cells; in the data active means activation above about 47%;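 further: 0% = vehicle wells and 100% = reference agonist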
H9c2 protect – cardioprotection against H2O2-induced cell death, primary screen, uHTS, H9c2 cells, ATPLite luminescence. H9c2 cardiomyocytes, H2O2 injury protection, 2 h. protection from H2O2 cell death, % at 20 µM. actives 0.63% (n = 360,000);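 active means compounds giving at least 50% protection of heart cells from peroxide-induced death in the single-dose screen, raw or plate-pattern-corrected value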;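 further: 0% = DMSO wells with peroxide and 100% = DMSO wells without peroxide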
NR3A LBD binder – binders of NR3A ligand-binding domain, primary screen, biophysical, differential scanning fluorimetry, uHTS; Glutamate receptor ionotropic, NMDA 3A (GRIN3A) ligand-binding domain; Tm shift relative to glycine control, % at 25 µM; actives 2.5% (n = 340,000); AID 1259313, 2017; NR3A LBD differential scanning fluorimetry, Tm shift; 0% = protein alone, 100% = glycine-bound protein;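 active means melting temperature shift of at least 10% of the positive control shift, at one fixed dose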
Mot1-301 SUMO – yeast Mot1-301 growth rescue at high temperature, primary screen, SUMOylation pathway inhibitor project, S. cerevisiae, ATP luminescence, 38.5C; S. cerevisiae Mot1-301 growth rescue; percent above DMSO median, 100 means doubled; growth rescue, % at 18.8 µM; actives 1% (n = 320,000); AID 2716, 2010;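 active means every valid replicate shows activation above 250% relative to neutral control wells; inactive means the rest, any valid replicate at or below 250%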;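 further: OY570 slx delta 5 strain wells were the positive control but not used for scaling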
AHR act cf – AHR activators, confirmation, cell-based, luminescence, luciferase reporter, human; actives 87% (n = 2,300); human cells, AHR-responsive luciferase reporter; activation, % at 9 µM; shares compounds with AHR act; in the data active means activation above about 49%;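 further: HepG2 hepatoma cells carrying a DRE-driven firefly luciferase reporter; 0% = vehicle wells and 100% = reference agonist wells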
PXR counter – human PXR activators, counter-screen for AHR activator project, cell-based, luciferase luminescence | actives 88% (n = 2,300) | AID 434939, 2010 | activation, % at 11.6 µM | shares compounds with AHR act | cell-based PXR reporter; in the data active means activation above about 11%;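 further: human hepatoma DPX-2 cells expressing full-length human PXR; 0% = DMSO and 100% = reference agonist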
NTR1 ag conf – NTR1 agonists, single-dose retest, confirmation, imaging, U2OS cells, beta-arrestin-GFP, single concentration; shares compounds with NTR1 ag; actives 38% (n = 480); activation, % at 20 µM; NTR1-U2OS beta-arrestin-GFP translocation imaging;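 active means mean activation at 20 µM of at least 40%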;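 further: 0% = DMSO without peptide and 100% = 100 nM NTR1 peptide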
Starred values were filed as active, the others as inactive; / = not tested or not shown. Compounds with a hit are over-represented: about 6.2% of the library has one in this group of screens.

SMILES	AI-2 QS mod	NTR1 ag	AHR act	H9c2 protect	NR3A LBD binder	Mot1-301 SUMO	AHR act cf	PXR counter	NTR1 ag conf
Cc1ccc(-c2nnc3ccc(SCC(=O)Nc4cc(C)on4)nn23)cc1	28	0	7	4	-2	/	/	/	/
CCOC(=O)COc1ccc2c(c1)C(=O)CC1(CCN(C(C)=O)CC1)O2	33	1	0	1	0	-8	/	/	/
CCOCCCn1c(SCc2ccccc2)nnc1-c1ccncc1	-6	0	3	8	-1	-3	/	/	/
Cc1c(C)n(CCc2ccccc2)c2ncnc(NN)c12	7	1	19	13	2	163	/	/	/
O=c1oc(CCCO)cc2ccc(C#Cc3cccnc3)cc12	/	-1	88*	16	0	11	76*	18*	/
O=C(CN1C(=O)NC(c2ccccc2)(c2ccccc2)C1=O)NCC(=O)Nc1ccc(F)cc1	/	1	0	-9	0	-6	/	/	/
FC(F)Sc1ccc(NC(=S)NC(c2ccccc2)c2ccccc2)cc1	14	41*	9	-29	28*	-14	/	/	0
c1ccc(CNc2c(-c3cccc(SC4CCCCC4)c3)nc3ccccn23)cc1	/	40*	4	-17	-9	-4	/	/	4
CC(C)c1cccc(C(C)C)c1NC(=O)CN(C)C1CCS(=O)(=O)C1 (stereo not given)	/	2	1	7	-1	16	/	/	/
Cc1cc(NCCCn2ccnc2)n2c(nc3ccccc32)c1C#N	13	11	104*	10	-2	-4	79*	16*	/
Clc1ccccc1-c1nc(-c2cccnc2)no1	34	0	105*	-12	3	-7	123*	14*	/
CNC(=S)N(Cc1cccs1)Cc1cc2cc(OC)ccc2[nH]c1=O	10	1	4	2	1	-11	/	/	/
O=C1c2ccccc2NC(c2ccc3c(c2)OCO3)N1O (stereo not given)	1	2	122*	30	-1	-16	133*	25*	/
CCCN(C(=O)C(C)Oc1cccc(Cl)c1)c1c(N)n(Cc2ccccc2)c(=O)[nH]c1=O (stereo not given)	31	1	15	8	1	-8	/	/	/
O=C(Nc1ccccc1)Nc1ccccn1	0	0	14	-8	0	-20	/	/	/
FC(F)(F)c1cc(-c2ccc3c(c2)OCO3)nc(NCc2ccco2)n1	28	3	91*	-23	-6	7	75*	26*	/
CC/C(=N\NC(=O)c1c[nH]c2ccccc12)c1cccs1	20	3	83*	-6	-5	-2	151*	55*	/
Cc1cc(C)n2nc(N)c(N=Nc3ccc(Cl)cc3)c2n1	17	1	109*	44	-9	-11	98*	31*	/
COc1ccc(NC(=O)C2C3C=CC4(O3)C2C(=O)N(CCN2CCCCC2)C4C(=O)NC2CCCC(C)C2C)cc1 (stereo not given)	32	0	2	0	-1	-12	/	/	/
CCCOC(=O)c1cccc(Nc2nc(-c3cccnc3)nc3ccccc23)c1	16	44*	44	-26	-17	-9	/	/	44*
O=C(Nc1cccc([N+](=O)[O-])c1)c1ccc2nc(N3C(=O)CCC3=O)sc2c1	8	1	9	42	-2	27	/	/	/
c1ccc(N2CCN(c3nc4cc5c(cc4s3)OCO5)CC2)cc1	10	0	1	-11	-1	0	/	/	/
COc1ccc(-c2[nH]c(-c3ccc(C)cc3)nc2SCC(=O)NC2CCCC2)cc1	24	2	104*	-4	-9	25	88*	86*	/
N/C(=N\OC(=O)c1cc(Cl)ccc1Cl)c1ccccn1	5	2	122*	-23	-3	-23	64*	17*	/
Cc1cc2ccccc2c(=O)n1CC(=O)Nc1ccc2c(c1)OCCO2	14	46*	0	16	-1	-13	/	/	-6
SMILES	AI-2 QS mod	NTR1 ag	AHR act	H9c2 protect	NR3A LBD binder	Mot1-301 SUMO	AHR act cf	PXR counter	NTR1 ag conf
Cc1ccc(NC(=O)C2OCCc3ccccc32)cc1 (stereo not given)	-2	1	118*	-2	0	-2	104*	64*	/
N#Cc1ccc(C(=O)N2CCCCC2c2cc(C(=O)Nc3cccc(C#N)c3)no2)cc1 (stereo not given)	/	/	/	5	/	/	/	/	/
CCC(C)NC(=O)c1c(N)n(/N=C/c2cccnc2)c2nc3ccccc3nc12 (stereo not given)	-6	41*	10	-17	5	5	/	/	46*
CCc1cc(-c2n[nH]c(C)c2Oc2ccc(C(C)C)cc2)c(O)cc1O	2	64*	14	-20	32*	7	/	/	30
CCOC(=O)C1=CN(CC)S(=O)(=O)NC1c1cccc(OC)c1 (stereo not given)	/	1	/	-1	1	/	/	/	/
Cc1nn(Cc2ccc(F)cc2)c2sc(C(=O)Nc3nccs3)cc12	6	4	96*	-10	-21	14	109*	38*	/
Cc1nn(C)c(C(=O)NNC(=O)NC2CCCCC2)c1Cl	46	4	/	0	-1	/	/	/	/
O=C(CNc1cccc2ccccc12)N/N=C/c1ccc[nH]1	-32	1	32	-2	-7	11	/	/	/
COC(=O)[C@@H](Cc1c[nH]c2ccccc12)NC(=O)c1ccc2c(c1)OCO2	18	-1	4	-7	2	-14	/	/	/
CCOC(=O)/C=c1\s/c(=C\c2ccc3cc(OC)ccc3c2)c(=O)n1CC(=O)NCC1CCCO1 (stereo not given)	5	52*	-2	-6	6	123	/	/	45*
O=C(Nc1ccc(Oc2c(F)c(F)c(F)c(F)c2F)cc1)OC1CCN2Cc3ccccc3N=C12 (stereo not given)	4	40*	4	-2	-2	130	/	/	54*

High-throughput results from PubChem BioAssay.
